Assay results: PubChem BioAssay AID504697 (The Scripps Research Institute Molecular Screening Center, 2011)
Active and inactive are the calls of the source.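 The calls were made as follows: active = EC50 at or below 10 µM; inactive = EC50 above 10 µM.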

assay: fluorescence interference artefacts, compound only, dose response, artefact control for cardiac thin filament activator project, biochemical, no RTF in test wells (AID 504697); details: compound-only fluorescence in RTF assay buffer with Ca2+ (no RTF in test wells), artifact counterscreen;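 also: emission near 535 nm under roughly 485 nm excitation as for IANBD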

For `Cc1c(O)c2c3c(cccc3c1O)C(=O)N(c1ccccc1)C2=O`, which EC50 is on record?
The EC50 was 13.9 µM (inactive).

With `O=C(NC1CCCCC1)c1cc2nc3c(c(C(F)(F)F)n2n1)CCCC3` as the compound, how does the EC50 read?
Its EC50 is > 71.5 µM (inactive).

Which EC50 does the source give for `N#C/C(=C\c1ccc(N2CCOCC2)o1)C(=O)NC1CCCCC1` here?
Its EC50 is 16.5 µM (inactive).

For `CN1c2ccccc2C(O)=C(C(=S)Nc2ccc(F)c(Cl)c2)S1(=O)=O`, which EC50 is on record?
Its EC50 is > 71.5 µM (inactive).

With `CCOC(=O)c1cc2n(c1N)-c1ccccc1C2=O` as the compound, how does the EC50 read?
The EC50 was 62.6 µM (inactive).

With `O=C(Nc1nc(-c2nc3ccccc3s2)cs1)C1COc2ccccc2O1` (stereo unspecified) as the compound, how does the EC50 read?
Its EC50 is > 71.5 µM (inactive).

For `CCC(/C=C1\Oc2ccc(OC)cc2N1C)=C\c1sc2ccccc2[n+]1CCCS(=O)(=O)[O-]`, which EC50 is on record?
Its EC50 is 2.92 µM (active).

Which EC50 does the source give for `COc1ccc(/C=C/C(=O)NC(=S)Nc2ccc(C(=O)O)cc2)cc1` here?
Its EC50 is > 71.5 µM (inactive).

Which EC50 does the source give for `CNc1ccccc1C(C)(C)c1cc(C)[nH]n1` here?
Its EC50 is > 71.5 µM (inactive).

For `COC(=O)c1sc(N2C(=O)C(O)=C(C(=O)c3ccc(C)o3)C2c2ccc(F)cc2)nc1C` (stereo unspecified), which EC50 is on record?
Its EC50 is > 71.4 µM (inactive).

With `Cc1ccc(NC(=O)COc2ccc(/C=N/NC(=O)CSCc3ccccc3)cc2)cc1` as the compound, how does the EC50 read?
The EC50 was > 71.5 µM (inactive).

For `O=C(NCc1ccc(Cl)cc1)C1CCN(c2cnccn2)CC1`, which EC50 is on record?
The EC50 was > 71.4 µM (inactive).

For `O=C(CNCc1cccs1)Nc1ccc(S(=O)(=O)N2CCCCC2)cc1`, which EC50 is on record?
The EC50 was > 71.5 µM (inactive).

With `CCc1ccc(C(=O)NNC(=O)c2cccc(N3C(=O)CCC3=O)c2)cc1` as the compound, how does the EC50 read?
The EC50 was > 71.5 µM (inactive).

With `COc1ccc(/C=C2\SC(=S)N(CCCC(=O)Nc3ccccc3C(=O)O)C2=O)cc1OC` as the compound, how does the EC50 read?
The EC50 was 53.3 µM (inactive).

With `COc1ccc(C)cc1NC(=O)C12CCC(C)(C(=O)O1)C2(C)C` (stereo unspecified) as the compound, how does the EC50 read?
The EC50 was > 71.5 µM (inactive).

For `CC(Oc1ccc(F)cc1)C(=O)Nc1sc2c(c1C(=O)NCc1cccnc1)CCCC2` (stereo unspecified), which EC50 is on record?
Its EC50 is > 71.5 µM (inactive).

For `CN1C(=O)/C(=C/C=C2\SCCN2C)OC1=S`, which EC50 is on record?
The EC50 was 15.9 µM (inactive).

With `CCC(C(=O)O)N1C(=O)/C(=C/c2cccn2C)SC1=S` (stereo unspecified) as the compound, how does the EC50 read?
Its EC50 is 35.3 µM (inactive).

Which EC50 does the source give for `Cc1cc(/C=C2\SC(=S)N(C)C2=O)c(C)n1-c1ccccc1O` here?
The EC50 was 15.7 µM (inactive).

Which EC50 does the source give for `CC1(C)CC(=O)C(C=Nc2cc(C(=O)c3ccccc3)ccc2N)=C(O)C1` here?
Its EC50 is > 71.5 µM (inactive).

For `CCN1C(=O)/C(=C/C=C2/SCCN2C)SC1=S`, which EC50 is on record?
Its EC50 is 2.63 µM (active).

With `Cc1ccnc2nc(C(=O)OCC(=O)NCCc3ccccc3)nn12` as the compound, how does the EC50 read?
The EC50 was > 71.5 µM (inactive).

Which EC50 does the source give for `COc1ccc(/C=C2/SC(c3ccc(C)cc3)=NC2=O)cc1OC` here?
Its EC50 is 1.43 µM (active).

Which EC50 does the source give for `O=C(OCCN1C(=O)c2cccc3c(N4CCOCC4)ccc(c23)C1=O)c1ccc(Cl)cc1Cl` here?
The EC50 was 2.52 µM (active).

Which EC50 does the source give for `CCSC1=N/C(=C\C=C2/Oc3ccccc3N2CC)C(=O)S1` here?
Its EC50 is 11.9 µM (inactive).

With `COc1ccc2nc(-c3ccccn3)[nH]c2c1` as the compound, how does the EC50 read?
The EC50 was > 71.5 µM (inactive).

With `O=C1c2ccccc2C(Nc2cccnc2)N1Cc1ccccc1Cl` (stereo unspecified) as the compound, how does the EC50 read?
The EC50 was > 71.5 µM (inactive).

Which EC50 does the source give for `CN(/N=C/c1ccc(N(C)C)cc1)C1=NS(=O)(=O)c2ccccc21` here?
The EC50 was 22.5 µM (inactive).

With `C/C(O)=c1/ccc2cccc3nc(C)nc1c23` as the compound, how does the EC50 read?
The EC50 was > 23.8 µM (inactive).

For `COC(=O)C1=C(C)NC(=O)/C1=C\N(C)C`, which EC50 is on record?
Its EC50 is > 71.5 µM (inactive).

With `N#CC1=C(N)Oc2ccc3ccc(O)cc3c2C1c1ccsc1` (stereo unspecified) as the compound, how does the EC50 read?
Its EC50 is 65.8 µM (inactive).

Which EC50 does the source give for `COc1cc(C(=O)Oc2ccccc2/C=N/NC(=O)c2ccc(Cl)cc2)cc(OC)c1OC` here?
Its EC50 is > 71.5 µM (inactive).

Which EC50 does the source give for `COc1cccc(CC(NC(C)=O)C(=O)NC2CCN(c3nc(C)cc(C)c3C#N)CC2)c1OC` (stereo unspecified) here?
Its EC50 is > 71.5 µM (inactive).

For `N#Cc1ccc(S(=O)(=O)NC2CCCCNC2=O)cc1` (stereo unspecified), which EC50 is on record?
The EC50 was > 71.4 µM (inactive).

With `Nc1ccc2nc3c(=O)[nH]c(=S)[nH]c3nc2c1` as the compound, how does the EC50 read?
Its EC50 is 2.93 µM (active).
